Source: PubChem BioAssay
FMDV inh: High Throughput Screening for Foot and Mouth Disease Virus Antivirals. Potency, µM (doses to about 57.9 µM), inactives show at the top dose activity change, negative = inhibition, most hits filed as inhibitors. hit rate 1.2% among 410,000. FMDV antiviral cell-based qHTS; calls by dose curve; tested in HEK293T cells; further: read-out not given here; potency means the concentration at half of the fitted maximal effect; nearly all actives have a fitted effect of over 45% in size
Lassa entry inh: qHTS for Inhibitors of binding or entry into cells for Lassa Virus; Lassa virus pseudotype entry inhibition, cell reporter; Potency, µM (series often up to 37.9 µM), without a hit: at the top dose activity change, negative = inhibition, hits mostly inhibitors; hit rate 1.2% among 300,000; AID 540256, 2011; calls by dose curve; tested in HEK293 cells; further: potency means the concentration at half of the fitted maximal effect; nearly all actives have a fitted effect of over 50% in size
MARV entry inh: qHTS for inhibitors of binding or entry into cells for Marburg Virus; Marburg virus pseudotyped entry inhibition, cell reporter; Potency, µM (titrated, usually from 37.8 µM), for inactives: top-dose activity change, negative = inhibition, usual class: inhibitors; hit rate 1.8% among 300,000; calls by dose curve; tested in HEK293 cells; further: potency means the concentration at half of the fitted maximal effect
HCV inhibitor: qHTS Assay for Inhibitors of Hepatitis C Virus (HCV); Huh7.5.1 HCVcc-Cre infection, luciferase reporter, 44 h; Potency, µM (series often up to 41.8 µM), for the others: at the top dose activity change, negative = inhibition, hits mostly inhibitors; hit rate 3.4% among 340,000; active means well fitted inhibition curve with a large enough effect; inconclusive means small, poorly fitted or top-dose-only effect, or another doubt; inactive means no such curve, though single readings can be large or run the other way; further: potency means the concentration at half of the fitted maximal effect
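Seed cells (1,000/well) for 4 h; treat with compound and infect with HCVcc-Cre, moi about 0.5. Incubate 44 h, then detect luciferase activity.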
HCMV inh: qHTS Assay for inhibitors of the human cytomegalovirus (HCMV); HFF cells, HCMV-luciferase reporter, 72 h; active compounds read low; hit rate 4.5% among 410,000; activity change, negative = inhibition, % at 57.5 µM; in the data active means activity change below about -60%; inconclusive means no clear call, values can overlap the other calls; inactive means above about -39%
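Inhibition of viral replication was scored as loss of reporter luminescence in HFFs infected with HCMV-luciferase (MOI 1 PFU/cell) for 72 h; compounds tested at 2 doses, normalized to buffer and Salinomycin controls.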
Numbers without * were called inactive; ? = inconclusive; · = not tested or not shown; ! = repeats disagree; [ ] = dose if it differs, or a comment. This is a sample that favours compounds with a hit; in the whole collection about 7.9% have one here. On the % scale 0 is the no-effect control and ±100 the full control effect.

SMILES | FMDV inh | Lassa entry inh | MARV entry inh | HCV inhibitor | HCMV inh
O=C(COc1ccccc1)N1c2ccccc2Sc2ccccc21 | -17% | 4% | ? | ? | -39
C/C(=N\NC(=S)NCc1ccccc1)c1ccc2ccccc2c1 | -6% | 2.3µM* | ? | ? | -24
Cc1cc(-c2ccccc2)nc(N/N=C/c2ccc(O)cc2)n1 | -27% | 8.9µM* | ? | 11µM* | -16
Cc1cc(C)c(S(=O)(=O)N2CCN(C(=O)C(C)Cn3nc(C)nc3C)CC2)c(C)c1 (stereo not drawn) | -10% | 1% | -9%[46.1 µM] | -7% | -12
CCN(C(=O)c1ccc(=O)n(C)n1)c1c(N)n(Cc2ccccc2)c(=O)[nH]c1=O | -11% | 7% | 1% | -15% | -77*
Cc1nc2cc(NC(=O)[C@@H]3C[C@@H](Sc4ccccn4)CN3Cc3cccc(F)c3)ccc2s1 | 5% | · | · | · | ·
CC(=O)OCC1=C[C@@H]2OC(=O)C3=CO[C@@H](O[C@@H]4O[C@H](CO)[C@@H](O)[C@H](O)[C@H]4O)[C@H]1[C@@H]32 | -16% | · | · | 5% | 4
CCOc1ccc(NC(=O)CSc2n[nH]c(N)n2)c([N+](=O)[O-])c1 | -10% | 3% | 10% | -2% | -6
CCC(=O)N1CCc2cc(Br)cc(S(=O)(=O)N3CCC(C(=O)N(CC)CC)CC3)c21 | 12% | 1%[46.1 µM] | 1%[46.1 µM] | · | -1
CCN(CC)S(=O)(=O)c1ccc2oc(C(=O)NCc3ccc(F)cc3)c(C)c2c1 | ? | 5.8µM* | ? | ? | ?
COc1ccc(-c2csc(NCc3ccco3)n2)cc1C | 91% | -4% | 4% | -20% | ·
CN1CCN(CCCNC(=O)Cn2ncc3c4ccccc4n(C)c3c2=O)CC1 | -17% | · | · | -17% | 9
COc1ccc(C(=O)C(C)Oc2cccc(NC(=O)c3cccc([N+](=O)[O-])c3)c2)cc1 (stereo not drawn) | 0% | ? | ? | 11µM* | -34
COc1cccc(NC(=S)N(CCCN2CCOCC2)Cc2cn(C)c3ccccc23)c1 | 2% | ? | ? | ? | -78*
COc1ccc(C#Cc2c(-c3ccsc3)oc3ccc(N4CCOCC4)cc23)cc1 | -2% | · | · | ? | 22
COc1ccccc1-c1ncn(Cc2cccc(-c3ccccc3)c2)c1-c1cc(C)cc(C)c1 | -41% | · | · | · | ?
COc1ccc(N2C(=O)C3C(C2=O)C(C(=O)c2ccc(Cl)cc2)N2CCCC32)cc1 (stereo not drawn) | ? | 8% | ? | 5% | -60*
CCn1c(/C=C/c2ccc(O)cc2)nc2ccccc2c1=O | -26% | ? | ? | ? | -22
Cc1ccc(C(=O)NNC(=O)c2ccccc2O)cc1S(=O)(=O)N1CCCCC1 | 6% | -14%[46.1 µM] | -16% | 13µM* | -29
COc1ccc(Nc2c(-c3ccc(C)o3)nc3ccc(Cl)cn23)cc1 | -11% | ? | -1%[46.1 µM] | · | 0
Cc1c(Cl)ccc2sc(N3CCN(C(=O)c4ccco4)CC3)nc12 | 3% | 5%[46.1 µM] | · | · | 43
Cc1ccc(C(C)C)c(OCC(=O)NNC(=O)Nc2ccccc2)c1 | -27% | 0% | ? | -21% | -67*
CCn1c(/C=C2\C(=O)Nc3ccccc32)nc2ccccc2c1=O | 22µM* | ? | ? | ? | -33
O=C(Cc1ccc(Cl)cc1)NC1CC(=O)N(c2ccc3c(c2)OCCO3)C1 (stereo not drawn) | 3% | 0%[46.1 µM] | · | · | 21
Cc1ccc(NC(=O)N2CC3CCCN3c3ccccc32)c(C)c1 (stereo not drawn) | -19% | -9%[46.1 µM] | · | · | 9
SMILES | FMDV inh | Lassa entry inh | MARV entry inh | HCV inhibitor | HCMV inh
CN(C(=O)c1cccc(NC(=O)Cc2ccc(NC(=O)C3CCCN(C(=O)CCc4ccccc4)C3)cc2)c1)C1CCCCC1 (stereo not drawn) | 14µM* | · | · | 3.2µM* | -75*
N#CC1=C(N)Oc2cc(N)ccc2C1c1cccc(F)c1 (stereo not drawn) | -17% | -21%[46.1 µM] | ? | ? | -21
O=C(c1cc2nc(-c3ccccc3)cc(-c3ccccc3)n2n1)N1CCN(C(=O)c2ccco2)CC1 | -3% | ? | ? | 14µM* | -9
COc1ccc(C(=O)Nc2nc3ccc(S(=O)(=O)N4CCCC4)cc3s2)cc1 | 40% | 24%[46.1 µM] | · | · | -5
CCC1CCCCN1S(=O)(=O)c1ccc(C(=O)N(CCCN(C)C)c2nc3cc4c(cc3s2)OCO4)cc1 (stereo not drawn) | -14% | ? | ? | 13µM* | -17
O=C(Nc1ccc([N+](=O)[O-])cc1)Nc1ccc(Cl)cc1F | -29% | ? | ? | 3% | -99*
Oc1ccc(NCc2ccc(OCc3ccccc3)cc2)cc1 | 24% | ? | ? | -23% | -63*!
Cc1cc2c(cc1C)NC(c1cccc(Br)c1)=C(N(Cc1ccccc1)C(=O)C(=O)c1ccccc1)C(=O)N2 | · | · | · | · | -6
